The values that follow come from PubChem BioAssay (EPA / NIEHS).

The structures appear in SMILES notation. Active and inactive are the calls of the source. The calls were made as follows: active = hit-call score of the fitted dose curve at least 0.9, where 1 is the maximum; inactive = score below 0.9.

What is called AC50 is the concentration at which the activity in the assay is half-maximal.

Test [1] in a line: APR_HepG2_CellCycleArrest_24hr: Apredica 24-hour HepG2 Assay for Cell Cycle Arrest (AID 2282905).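 Also: cell cycle arrest scored as ratio of 2N to 4N nuclear DNA content.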 To be noted: imaging, actives raise or lower the signal. An outline of the steps:
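Step one: dose HepG2 with test compounds, 0.39–200 uM, 0.5% DMSO, 24 hr. Step two: fix, permeabilize, stain nuclei with Hoechst 33342. Step three: image six fields per well at 20x, quantify DNA content, fit bidirectionally relative to DMSO.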

The nature of test [2]: APR_HepG2_NuclearSize_24hr: Apredica 24-hour HepG2 Assay for Nuclear Size (AID 2282907). The settings on record: high-content imaging, actives raise or lower the signal. In a few lines:
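After fixation and permeabilization, 24-hr-treated HepG2 cells were stained with Hoechst 33342 and imaged on an ArrayScan (20x). Doses spanned 0.39–200 uM in duplicate. Nuclear diameter changes in either direction were fitted relative to 0.5% DMSO controls.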

Test [3] can be described thus: APR_HepG2_CellLoss_24hr: Apredica 24-hour HepG2 Assay for Cell Loss (AID 2282908).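 As to AC50: fit in both directions so a hit may be cell loss or gain.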 The settings on record: high-content imaging. In a few lines: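 Duplicate wells received compound at ten concentrations (0.39–200 uM; final DMSO 0.5% v/v). After fixation with formaldehyde, nuclei stained with Hoechst 33342 were imaged at 20x. Loss or gain of cell count was fitted relative to DMSO controls.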

Test [4] is described as follows: APR_HepG2_MicrotubuleCSK_24hr: Apredica 24-hour HepG2 Assay for Microtubule CSK Stabilty (AID 2282909). The settings on record: HepG2 microtubule cytoskeleton imaging, actives raise or lower the signal. In a few lines: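 Microtubule stability is scored from tubulin immunofluorescence in fixed HepG2 cells imaged at 20x. Cells receive ten compound concentrations up to 200 uM for 24 h; taxol and DMSO serve as positive and negative controls.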

Test [5] in a line: APR_HepG2_MitoticArrest_24hr: Apredica 24-hour HepG2 Assay for Mitotic Arrest (AID 2282910). The settings on record: high-content imaging, actives raise or lower the signal. In a few lines:
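High-content imaging of fixed HepG2 cells labeled with Hoechst 33342 and anti-phospho-histone H3, after 24 h treatment. Ten concentrations 0.39 to 200 uM in duplicate, final DMSO 0.5%; changes fitted both directions relative to DMSO.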

Test [6] is described as follows: APR_HepG2_MitoMembPot_24hr: Apredica 24-hour HepG2 Assay for Mitochondrial Membrane Potential (AID 2282911). The settings on record: imaging, actives raise or lower the signal. An outline of the steps:
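HepG2 cells exposed 24 h to 0.39–200 uM compounds in duplicate, 0.5% v/v DMSO final. MitoTracker Red CMXRos 250 nM loaded 30 min before formaldehyde fixation; high-content imaging at 20x, bidirectional fit versus DMSO.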

Test [7] can be described thus: APR_HepG2_MitoMass_24hr: Apredica 24-hour HepG2 Assay for Mitochondrial Mass (AID 2282912). To be noted: high-content imaging, actives raise or lower the signal. In a few lines:
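Readout: fluorescence of MitoTracker Red CMXRos (250 nM, added 30 min pre-fixation) in fixed HepG2 cells imaged by HCS. Exposure lasted 24 hr at 0.39–200 uM; increases and decreases were both fitted relative to DMSO.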

Test [8] in a line: APR_HepG2_p53Act_24hr: Apredica 24-hour HepG2 Assay for p53 Activation (AID 2282913).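 Also: p53 protein immunofluorescence averaged per cell in HepG2 with Hoechst nuclei.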 The settings on record: high-content imaging, actives raise or lower the signal. An outline of the steps:
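HepG2 cells exposed 24 h to compounds at 0.39–200 uM in duplicate, 0.5% v/v DMSO final; fixed, permeabilized, stained with anti-p53 antibody and Hoechst 33342; fluorescence imaging; bidirectional curve fit versus DMSO.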

The nature of test [9]: APR_HepG2_CellCycleArrest_72hr: Apredica 72-hour HepG2 Assay for Cell Cycle Arrest (AID 2282914). To be noted: high-content imaging, actives raise or lower the signal. An outline of the steps:
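HepG2 cells exposed 72 h in duplicate to 0.39–200 uM compound, 0.5% DMSO final. Formaldehyde-fixed, Hoechst 33342-stained nuclei imaged at 20x, six fields per well; DNA content per valid cell quantified by cell-cycle image analysis, bidirectional fit versus DMSO.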

Test [10] is described as follows: APR_HepG2_CellLoss_72hr: Apredica 72-hour HepG2 Assay for Cell Loss (AID 2282915). The settings on record: high-content imaging. In a few lines: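 Cell number comes from Hoechst 33342-labelled nuclei, imaged at 20x after 3.7% formaldehyde fixation. Dosing was 0.39–200 uM, ten concentrations in duplicate, 0.5% DMSO final, for 72 h. Bidirectional fit relative to DMSO baseline.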

The nature of test [11]: APR_HepG2_P-H2AX_72hr: Apredica 72-hour HepG2 Assay for H2AX Phosphorylation (AID 2282916).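 Also: phospho-histone H2A.x immunostain intensity per cell marking DNA damage.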 To be noted: imaging, actives raise or lower the signal. In a few lines: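 Phospho-H2A.x imaging endpoint in HepG2 after 72 hr compound exposure (0.39–200 uM, duplicate wells). Activity derived by bidirectional curve fitting with DMSO as baseline.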
The nature of test [12]: APR_HepG2_MitoMembPot_72hr: Apredica 72-hour HepG2 Assay for Mitochondrial Membrane Potential (AID 2282917). The settings on record: imaging, actives raise or lower the signal. In a few lines: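 Membrane potential read by MitoTracker Red CMXRos (250 nM, 30 min, pre-fixation) fluorescence imaging of HepG2 after 72 hr exposure. Ten concentrations, 0.39–200 uM, duplicate wells, 0.5% DMSO; fitted in both directions against DMSO baseline.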

A short description of test [13]: APR_HepG2_MitoticArrest_72hr: Apredica 72-hour HepG2 Assay for Mitotic Arrest (AID 2282918). The settings on record: high-content imaging, actives raise or lower the signal. In a few lines:
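HepG2 cells treated 72 h at 0.39–200 uM, 0.5% DMSO final; formaldehyde-fixed, stained with Hoechst 33342 and phospho-histone H3 antibody, imaged by high-content fluorescence; bidirectional fit versus DMSO.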

Test [14] can be described thus: APR_HepG2_P-H2AX_24hr: Apredica 24-hour HepG2 Assay for H2AX Phosphorylation (AID 2282920). To be noted: high-content imaging, actives raise or lower the signal. In a few lines:
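HepG2 cells dosed 24 h at 0.39–200 uM (10 points, duplicate, 0.5% DMSO final). Formaldehyde-fixed and permeabilized, then immunostained for phospho-H2A.x with Hoechst. Fluorescence quantified by high-content imaging, fitted bidirectionally versus DMSO.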

Test [15] is described as follows: APR_HepG2_StressKinase_72hr: Apredica 72-hour HepG2 Assay for Stress Kinase (AID 2282921). The settings on record: HepG2 stress kinase (phospho-c-Jun) imaging, actives raise or lower the signal. In a few lines:
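Stress kinase signal reflects nuclear phospho-c-Jun staining in fixed, permeabilized cells exposed 72 h to compound at 0.39–200 uM; DMSO-normalized, fitted for increases or decreases.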

Test [16] can be described thus: APR_HepG2_StressKinase_24hr: Apredica 24-hour HepG2 Assay for Stress Kinase (AID 2282922). The settings on record: HepG2 stress kinase (phospho-c-Jun) imaging, actives raise or lower the signal. In a few lines:
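High-content imaging of phospho-c-Jun immunofluorescence in fixed, permeabilized HepG2 cells after 24 h dosing. Ten concentrations, 0.39 to 200 uM, run in duplicate at 0.5% v/v DMSO; gain or loss of signal versus DMSO.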

A short description of test [17]: APR_HepG2_p53Act_72hr: Apredica 72-hour HepG2 Assay for p53 Activation (AID 2282923).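 Also: average cellular p53 protein immunofluorescence intensity in HepG2 cells.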 The settings on record: high-content imaging, actives raise or lower the signal. An outline of the steps:
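Fixed-cell p53 staining (sheep primary, Cy5 secondary) measured by fluorescence imaging following 72 hr treatment at 0.39–200 uM in 0.5% DMSO; DMSO served as negative control and baseline.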

The nature of test [18]: APR_HepG2_MitoMass_72hr: Apredica 72-hour HepG2 Assay for Mitochondrial Mass (AID 2282924).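 Also: MitoTracker Red CMXRos stain intensity per cell imaged as mitochondrial mass.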 To be noted: high-content imaging, actives raise or lower the signal. In a few lines:
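Readout is imaged MitoTracker Red (250 nM, 30 min, pre-fixation) signal, fitted bidirectionally against DMSO baseline. Human HepG2 liver cells received compound 0.39–200 uM in duplicate for 72 hr, final DMSO 0.5%.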

Test [19] is described as follows: APR_HepG2_NuclearSize_72hr: Apredica 72-hour HepG2 Assay for Nuclear Size (AID 2282925). To be noted: high-content imaging, actives raise or lower the signal. In a few lines:
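Nuclear size was read by high-content imaging of Hoechst 33342 stain after formaldehyde fixation. Compounds ran 72 h on HepG2 at 0.39 to 200 uM, with final DMSO 0.5% v/v. Curves fitted both directions relative to DMSO control.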

A short description of test [20]: APR_HepG2_MicrotubuleCSK_72hr: Apredica 72-hour HepG2 Assay for Microtubule CSK Stabilty (AID 2282919). To be noted: HepG2 microtubule cytoskeleton, high-content imaging, actives raise or lower the signal. An outline of the steps: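 High-content imaging of alpha-tubulin staining in fixed HepG2 cells after 72 hr treatment with ten concentrations from 0.39 to 200 uM (0.5% DMSO). Fitting was bidirectional against DMSO; taxol served as positive control.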

Take `CN(C)c1ccc(C(=O)c2ccc(N(C)C)cc2)cc1`: the AC50 is 4.79 µM (active) in [1]; 1.64 µM (active) in [3]; 0.403 µM (active) in test [4]; 0.538 µM (active) in [5]; 0.317 µM (active) in [8]; 0.639 µM (active) in test [9]. The AC50 is 1.75 µM (active) in test [10]; 15.4 µM (active) in [11]; 16.5 µM (active) in test [13]; 26.7 µM (active) in [14]; 9.87 µM (active) in [15]; 14 µM (active) in test [16]. Also, the values for the AC50 in [17], in test [18] and in [19] were 0.292 µM (active), 0.855 µM (active) and 1.91 µM (active), respectively. The molecule was called inactive in test [2], in test [6], in [7] and in test [12].

Consider `CCCCOC(=O)c1ccccc1C(=O)OCc1ccccc1`, for which the outcome in test [1], in [2], in test [4], in test [5], in test [6] and in test [7] was inactive. Further, the call in test [8], in test [11], in test [12], in test [13], in test [20] and in test [14] was inactive. Also, the outcome in test [15], in test [16], in [18] and in test [19] was inactive. The AC50 in test [3] was 48.5 µM (active); in test [10], 60.3 µM (active); in test [17], 98.9 µM (active).

With `Cc1ccc(N=C=O)cc1N=C=O`, the call in test [1], in [2], in test [3], in test [4], in test [5] and in test [6] was inactive. In addition, the result in [7], in test [8], in test [10], in test [11], in test [12] and in [13] was inactive. The call in test [20], in test [14], in test [15], in test [16], in [17] and in [18] was inactive. Moreover, the result in test [19] was inactive.

As to `C[N+](C)(C)CC1CO1` (stereo not given), the AC50 in test [1] was 81.2 µM (active). Further, the result in test [2], in test [3], in [4], in [5], in [6] and in test [7] was inactive. Further, the outcome in test [8], in [9], in test [10], in test [11], in [14] and in [15] was inactive. Also, the molecule was classed as inactive in test [16], in [17] and in [19].

With `Nc1ccc(Cl)cc1N`, the AC50 is 0.162 µM (active) in test [1]; 0.944 µM (active) in test [8]; 1.1 µM (active) in test [10]; 5.9 µM (active) in test [11]; 2.4 µM (active) in test [13]; 3.83 µM (active) in test [20]. Also, the figures for the AC50 in [14] and in test [17] were 1.2 µM (active) and 3.54 µM (active), respectively. Moreover, the molecule was classed as inactive in test [2], in test [3], in test [4], in test [5], in test [6] and in test [7]. Moreover, the outcome in test [12], in test [15], in [16], in [18] and in test [19] was inactive.

Take `COC(=O)c1ccccc1N`: the molecule was called inactive in test [1], in test [2], in test [3], in test [4], in test [5] and in [6]. For the same molecule, the molecule was classed as inactive in [7], in [8], in test [10], in [11], in [12] and in test [13]. Further, the result in test [20], in test [14], in [15], in [16], in test [17] and in test [18] was inactive. In test [19], the call was inactive.

In the case of `ClC1=C(Cl)[C@]2(Cl)[C@H]3[C@H]([C@@H]4C=C[C@H]3C4)[C@@]1(Cl)C2(Cl)Cl`, the outcome in test [1], in [4], in test [6], in test [12], in [20] and in [16] was inactive. In addition, the call in [18] and in test [19] was inactive. The AC50 is 53.8 µM (active) in test [2]; 46.5 µM (active) in [3]; 25.4 µM (active) in test [5]; 48.1 µM (active) in [7]; 49.7 µM (active) in test [8]; 36.7 µM (active) in [10]. The concentration at half-maximal activity (AC50) in [11] was 42.6 µM (active); in test [13], 32.9 µM (active); in test [14], 50.7 µM (active); in test [15], 53.4 µM (active); in test [17] it was 45.3 µM (active).
